# Measured values as given in PubChem BioAssay (NCI).
# The panel holds about 83,000 compounds, 20% with a hit somewhere; the sample as a whole holds those more often.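 Treatment: one concentration, 48 hours, 96-well format. Scoring: percent growth, with anything below 10 considered active.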 Values without a mark were called inactive. Active and inactive are the calls of the source.
# Tested on: HL-60(TB) leukemia
# Assay: NCI-60 one-dose screen, 48 h (100 = growth as untreated, 0 = no growth, -100 = all killed)
# Settings: 10 µM unless noted
row,SMILES,growth
1,COc1ccc(/C=C2\CN(Cc3cn(CCCNc4ccnc5cc(Cl)ccc45)nn3)C/C(=C\c3ccc(OC)c(OC)c3)C2=O)cc1OC,-38% (active)
2,CN1CC=C(c2cc(NC(=O)Nc3ccc(Oc4ccnc(NC(=O)C5CC5)c4)c(F)c3)cc(C(F)(F)F)c2)CC1,-18.3% (active)
3,COP(=O)(OC)c1nnn(-c2cccc([N+](=O)[O-])c2)c1C,99.8%
4,COc1ccccc1S(=O)(=O)Nc1ccc2c3c(cc(-c4cnn(C5CC5)c4)nc13)C(=O)N2C,-10% (active)
5,c1ccc(-c2nc3sc(C(c4ccccc4)c4ccccc4)nn3c2-c2ccccc2)cc1,112%
6,CCOC(=O)CNC1=C(Cl)C(=O)N(Cc2ccc(Cl)cc2)C1=O,105%
7,Fc1ccc(CNc2c3ccccc3nc3ccccc23)cc1,21.3%
8,CC(C)=CCCC(C)c1ccc(C)c2c1OCN(CC1CCNCC1)C2 (stereo not given),13.8%
9,O=C(C=P(c1ccccc1)(c1ccccc1)c1ccccc1)CCl,-39.8% (active)
10,Cc1cc2cn3c4ccc(O)cc4nc(N)c3c2cc1C,-32.5% (active)
11,O=[N+]([O-])c1cc2c(cc1Br)-c1ccccc1C2,104%
12,CS(=O)c1cccc(-c2ccc3nc(N)n(-c4ccc(C(F)(F)F)cc4)c(=O)c3c2)c1 (stereo not given),100%
13,O=c1nc(NO)[nH]c(=O)n1Cc1ccc(F)cc1,103%
14,CC(=O)[C@@]12O[C@](C)(c3ccccc3)O[C@@H]1CC1C3CCC4=CC(=O)CC[C@]4(C)C3CC[C@@]12C (stereo not given in full),0.639% (active)
15,O=C(O)c1cn(C2CC2)c2cc(N3CCN(C(=O)N/N=C/c4cccc5ccccc45)CC3)c(F)cc2c1=O,97.8%
16,Clc1cc(Cl)c(Cl)c(-c2nnc(SCc3ccncc3Br)o2)c1,88.8%
17,COc1cc(NC(=O)CSc2nc3ccc(C)cc3c(=O)n2-c2ccccc2)cc(OC)c1OC,89.1%
18,COc1ccc(-c2nn3c(-c4cc(F)c(Cl)cc4Cl)nnc3s2)cc1,-1.09% (active)
19,c1ccc(-c2c(-c3ccccc3)[n+](Cc3ccc4ccccc4c3)c(-c3cccc4ccccc34)n2Cc2ccc3ccccc3c2)cc1,-46.8% (active)
20,CCNCCNc1cc(-c2cccc(C(F)(F)F)c2)c(C#N)c2nc3ccccc3n12,-58.7% (active)
21,Cc1cc(C#Cc2ccc(C(C)(C)C)cc2)ccc1-n1c(/C=C/c2c(Cl)cccc2Cl)nc2ccccc2c1=O,99.6%
22,COc1cc2c(cc1O)c(=O)n(CCN(C)C)c1c3cc4c(cc3ncc21)OCO4,-29.2% (active)
23,CCCCCCCCCCN(CCCCCCCCCC)CC(=O)c1ccc2cc(Br)c3ccccc3c2c1,-62.2% (active)
24,O=C1CSC(c2ccccc2)N1c1ccccc1 (stereo not given),99.7%
25,COc1ccc(/C=C(\C#N)c2cc(OC)c3c(c2)OCO3)cc1,-1.4% (active)
